Assay [1] deals with Albumin (Bos taurus) (UniProt P02769). As to the kind of experiment: compounds binding labelled BSA control protein – biochemical, small-molecule microarray, Alexa647 label, 635/667 nm fluorescence, artefact control for SMM control protein annotation, profiling panel (AID 1118).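 Also: score merges 667 nm emission intensity and signal-to-noise per printed compound spot.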 Particulars: BSA-A647 binding, fluorescence 635 nm, higher = more signal.
Assay [2] in a line: probe aXIP binding to arrayed compounds – biochemical, NeuroSMM set, 635/667 nm fluorescence, primary screen (AID 1119).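 Also: probe is the protein aXip251-270 applied at 1 µg/mL to compound-printed slides; binding of probe to printed compounds measured as 667 nm fluorescence plus signal to noise.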 Particulars: small-molecule microarray, higher = more signal, called active from +8 up or from −8 down.
A short description of assay [3]: probe aNOTCH3 binding on compound microarray – biochemical, small-molecule microarray, 635/667 nm fluorescence, primary screen (AID 1120).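 Also: probe is a biotin-tagged antibody raised against NOTCH3 rather than NOTCH3 protein; score merges spot fluorescence near 667 nm with spot signal to noise.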 Particulars: higher = more signal.
The nature of assay [4]: probe aNOTCH2 binding on compound microarray – biochemical, small-molecule microarray, 635/667 nm fluorescence, primary screen (AID 1121).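 Also: score merges feature fluorescence read at 667 nm with its signal to noise.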 Particulars: higher = more signal.
The target of assay [5] is Carbonic anhydrase 2 (Homo sapiens) (UniProt P00918). The experiment in a line: compounds binding carbonic anhydrase 2 – biochemical, small-molecule microarray, Alexa647-labelled CAII, profiling panel (AID 1122). Particulars: CAII-A647 binding fluorescence, higher = more signal.
Assay [6] in a line: COS7 lysate on small-molecule microarray, probe aHis, 635 nm (AID 1123).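 Also: z-score combines 667nm fluorescence intensity with signal-to-noise per printed compound spot.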 Conditions: COS7 cell lysate, fluorescence, higher = more signal.
The nature of assay [7]: probe aLAP1 signal on lysate-treated microarray – cell lysate, small-molecule microarray, COS7 lysate, primary screen (AID 1124).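 Also: lysate comes from COS7 cells expressing LAP1 and is applied at 0.3 µg/mL; score merges spot fluorescence near 667 nm with signal-to-noise over triplicate slides.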 Conditions: probe aLAP1, fluorescence, higher = more signal.
Assay [8] relates to Sam68 (KHDRBS1). The experiment in a line: compounds binding KHDRBS1 protein – biochemical, small-molecule microarray, 635 nm fluorescence, primary screen (AID 1125).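 Also: score merges 667 nm channel intensity with signal to noise over triplicate slides.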 Conditions: higher = more signal.
Assay [9] relates to Chordin-like protein 2 (CHRDL2). As to the kind of experiment: compounds binding chordin-like 2 – biochemical, small-molecule microarray, 635 nm fluorescence, primary screen (AID 1126).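 Also: printed compound slides probed with Chrdl2 protein at 4 µg/mL for 1 h at 4 C; score merges 667 nm emission intensity with signal to noise over three replicate slides.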 Conditions: fluorescence 635 nm, higher = more signal.
Assay [10] deals with Concanavalin-A (Canavalia ensiformis) (UniProt P02866). The experiment in a line: compounds binding concanavalin A lectin – biochemical, small-molecule microarray, Alexa647 label, 635 nm, artefact control for SMM control protein annotation, primary screen (AID 1127).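 Also: z combines 667 nm emission intensity with signal-to-noise across three replicate slides.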 Particulars: ConA-A647 binding fluorescence, higher = more signal.
Chain of Concanavalin-A (Canavalia ensiformis) (P02866 whole entry, looked up): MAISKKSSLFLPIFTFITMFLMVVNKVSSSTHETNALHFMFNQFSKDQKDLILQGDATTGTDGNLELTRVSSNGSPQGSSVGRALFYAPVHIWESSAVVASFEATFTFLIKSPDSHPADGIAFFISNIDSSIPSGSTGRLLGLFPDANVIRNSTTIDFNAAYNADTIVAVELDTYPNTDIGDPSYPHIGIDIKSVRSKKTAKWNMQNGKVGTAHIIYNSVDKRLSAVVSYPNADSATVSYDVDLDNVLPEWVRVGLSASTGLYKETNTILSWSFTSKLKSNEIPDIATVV

Activity calls are given as the source filed them.

Chain of Albumin (Bos taurus) (P02769 whole entry, looked up): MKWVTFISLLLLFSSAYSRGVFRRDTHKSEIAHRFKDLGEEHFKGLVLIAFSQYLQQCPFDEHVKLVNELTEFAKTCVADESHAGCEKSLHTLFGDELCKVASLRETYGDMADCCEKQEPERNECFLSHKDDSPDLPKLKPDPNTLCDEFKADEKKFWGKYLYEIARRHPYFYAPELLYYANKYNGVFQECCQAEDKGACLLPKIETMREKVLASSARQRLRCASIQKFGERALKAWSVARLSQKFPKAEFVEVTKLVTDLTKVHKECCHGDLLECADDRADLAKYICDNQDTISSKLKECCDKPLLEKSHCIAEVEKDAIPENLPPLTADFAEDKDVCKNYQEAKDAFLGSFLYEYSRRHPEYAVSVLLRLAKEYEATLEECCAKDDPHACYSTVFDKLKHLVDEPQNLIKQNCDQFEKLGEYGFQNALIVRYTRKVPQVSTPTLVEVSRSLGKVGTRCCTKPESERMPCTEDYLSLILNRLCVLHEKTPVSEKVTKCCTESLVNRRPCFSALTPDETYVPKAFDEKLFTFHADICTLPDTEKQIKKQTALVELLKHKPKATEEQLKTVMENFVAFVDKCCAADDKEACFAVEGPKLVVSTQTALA

Turning to `Cc1ccc(S[C@]2(C(=O)NC(C)C)CC(=O)N(Cc3cc(C(F)(F)F)cc(C(F)(F)F)c3)[C@@H]2c2ccc(CO)cc2)cc1`, the composite z-score in [1] is -0.0844; in assay [3] it was -0.384; in assay [4], -0.126; in assay [5], 0.241; in [6] it was 0.596; in assay [7], 0.293. Also, the composite z-score is -0.374 in assay [8], -1.19 in [9] and -0.534 in [10]. The composite Z-score in [2] was -0.459 (inactive).

With `Cc1ccc(C(C)CC(O)C2C=CC3C(=O)N(c4ccccc4)C(=O)C3N2Nc2ccccc2)o1` (stereo not given), the composite z-score in assay [1] is 0.804; in assay [3], 0.257; in [4], -0.0303; in assay [5], 0.382; in assay [6] it was 1.55; in assay [7] it was 0.412. Besides, the composite z-score in assay [8] was 1.29; in assay [9] it was -0.19; in assay [10] it was 1.09. Also, the composite Z-score in assay [2] was -0.474 (inactive).

On to `O=C1O[C@@H](c2ccccc2)[C@@H](c2ccccc2)N2[C@@H](c3ccc(OCCO)cc3)[C@]3(C(=O)Nc4ccc(C#CC5=CCCCC5)cc43)[C@@H](C(=O)NC[C@H](O)c3ccccc3)[C@H]12`, for which the composite z-score was -0.948 in assay [1]; 1.03 in [3]; 0.338 in assay [4]; 0.117 in [5]; 1.57 in assay [6]; 0.109 in assay [7]. The composite z-score in assay [8] amounted to 1.3; in assay [9], 1.16; in [10], 1.17. For the same compound, the composite Z-score in assay [2] was -0.176 (inactive).

For the compound `O=C(O)[C@@H]1C[C@@H]2C(=O)N3CCC[C@H]3C(=O)N2[C@@H]1c1ccc(O)cc1`, the composite z-score in [1] was -0.0352; in assay [3], 0.0927; in assay [4] it was -0.0126; in assay [5], 0.579; in [6] it was 0.538; in [7], 0.619. Further, the values for the composite z-score in assay [8], in assay [9] and in assay [10] were 0.721, 0.931 and 0.878, respectively. Besides, the composite Z-score in assay [2] is 0.309 (inactive).

On to `COc1cc2c(cc1O)C(c1cccs1)N(Cc1cc3c(cc1Br)OCO3)CC2` (stereo not given), for which the composite z-score is 0.794 in assay [1]; 0.0438 in assay [3]; -0.0397 in [4]; 0.723 in assay [5]; 2.92 in assay [6]; 1.03 in [7]. Besides, the composite z-score in assay [8] is 1.04; in assay [9] it was 0.417; in [10] it was 1.12. Moreover, the composite Z-score in [2] is 0.715 (inactive).

In the case of `CCOC(=O)C[C@H]1[C@H](OC(=O)c2ccc(-c3ccccc3)cc2)[C@@H](NC(=O)CC(C)C)c2cc(OCCCO)ccc2N1C(=O)c1ccc2ccccc2n1`, the composite z-score in assay [1] was 0.363; in [3], 0.041; in assay [4] it was -0.161; in assay [5] it was 0.0808; in [6], 1.19; in assay [7], -0.259. Moreover, the values for the composite z-score in assay [8], in assay [9] and in assay [10] were 0.787, 0.0987 and 1.07, respectively. Further, the composite Z-score in assay [2] was -0.122 (inactive).

For `[N-]=[N+]=Nc1ccccc1C[C@]1(C(=O)NCC(O)CO)COC(c2ccc(OCCCO)cc2)=N1` (stereo not given in full), the composite z-score in assay [1] was 0.407; in assay [3], 0.0339; in assay [4], -0.0482; in [5] it was 0.753; in assay [6] it was 2.09; in assay [7] it was 0.282. Also, the composite z-score was -0.206 in assay [8], -1.21 in assay [9] and 0.832 in assay [10]. Moreover, the composite Z-score in assay [2] is 0.371 (inactive).

With `CCOC(=O)C1=C[C@@H](C(C)(C)C)N(S(=O)(=O)c2ccc(C)cc2)[C@H]1c1cccc2ccccc12`, the composite z-score in assay [1] is 0.261; in assay [3], 0.0327; in assay [4] it was -0.101; in assay [5], 0.312; in assay [6], 1.76; in assay [7], 0.0493. Further, the composite z-score in assay [8] was 1.05; in assay [9] it was -0.516; in assay [10], 1.05. In addition, the composite Z-score in [2] was 0.592 (inactive).

Take `CC(=O)N1CC2(CC2)CC1c1ccccc1` (stereo not given): the composite z-score in [1] was found to be 0.336; in assay [3], 0.77; in [4], 0.172; in assay [5], 0.671; in assay [6], 1.88; in assay [7], 0.562. Further, the composite z-score was 0.913 in assay [8], 0.0586 in assay [9] and -0.0459 in assay [10]. Further, the composite Z-score in assay [2] is 0.204 (inactive).

On to `C=C(COC)/C(=C/C[C@H](OC(=O)c1ccncc1)c1ccc(CO)o1)c1cnc2ccccc2c1`, for which the composite z-score in assay [1] is -0.0377; in assay [3], 0.0282; in [4], -0.123; in assay [5] it was 0.915; in [6], 1.04; in [7], 1.12. The composite z-score amounted to 1.27 in [8], 0.766 in assay [9] and 1.08 in assay [10]. Moreover, in assay [2], the composite Z-score was 0.99 (inactive).

With `CC1CC/C=C\[C@H]2OC34C=CCN(c5ccc6ccccc6c5)C(=O)[C@H]3N(CCCO)C(=O)[C@@H]4C2C(=O)O1` (stereo not given in full), the composite z-score in assay [1] is -0.132; in [3], -0.276; in assay [4] it was -0.16; in assay [5], 0.574; in [6], -0.515; in assay [7], -0.701. Moreover, the composite z-score in assay [8] was -0.335; in [9] it was -1.77; in assay [10] it was -0.71. Further, in assay [2], the composite Z-score was 1.18 (inactive).

(Values after PubChem BioAssay.)
